From PubChem BioAssay (NCI) come the findings set out here.

Each structure is given as a SMILES string. Where “and” joins values, the source holds several entries; their conditions need not be identical. Equal entries are not always repeated. Compounds without any hit were thinned out: in the full panel of roughly 79,000, 15% have a hit. Values without a mark were called inactive. Calls of active or inactive are those of the source. Rule as the data show it: active = growth inhibition above about 70%; inactive = the rest.

Test [1] is described as follows: NCI Yeast Anticancer Drug Screen. Data for the rad50 strain (AID 155).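 Also: 0% = growth of vehicle-only cultures of the same strain.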 To be noted: S. cerevisiae rad50 strain growth inhibition, hits give high values. An outline of the steps: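 Readout: growth inhibition relative to vehicle-treated cultures. Compound exposure was carried out in a genetically defined yeast strain deficient in DNA damage repair.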
Test [2] is described as follows: NCI Yeast Anticancer Drug Screen. Data for the mec2-1 strain (AID 157). The conditions noted are these: S. cerevisiae mec2-1 strain, hits give high values. In outline: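 Cells of the genetically defined mec2-1 yeast strain are incubated with test compound. Inhibition of growth is calculated against vehicle-treated controls.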
The nature of test [3]: NCI Yeast Anticancer Drug Screen. Data for the sgs1 mgt1 strain (AID 161).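 Also: 0% = growth of cultures given vehicle only.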 To be noted: S. cerevisiae sgs1 mgt1 strain, hits give high values. An outline of the steps: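 Mutant yeast exposed to compound; growth scored against vehicle-only wells.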
Test [4] in a line: NCI Yeast Anticancer Drug Screen. Data for the cln2 rad14 strain (AID 165).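 Also: 0% = growth equal to vehicle treated cultures.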 The conditions noted are these: S. cerevisiae cln2 rad14 strain, hits give high values. In outline: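 The screen exposed genetically defined yeast (cln2 rad14) to test compounds and scored growth inhibition relative to vehicle-treated controls.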
A short description of test [5]: NCI Yeast Anticancer Drug Screen. Data for the bub3 strain (AID 167). The conditions noted are these: S. cerevisiae bub3 mutant strain, hits give high values. An outline of the steps:
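Readout: yeast growth inhibition, expressed relative to vehicle-only wells. The test organism is a mutant strain from a panel with lesions in DNA repair or checkpoint genes.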

Test [6] in a line: NCI Yeast Anticancer Drug Screen. Data for the mlh1 rad18 strain (AID 175). The conditions noted are these: S. cerevisiae mlh1 rad18 strain growth inhibition, hits give high values. In outline:
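Compound-treated yeast growth, normalised to vehicle controls. Strain bears defined DNA repair mutations.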

Where [7] appears, read: at 5.0 µM (retest, dose inferred, filed as 0.5).
Setting [8] is: at 50.0 µM (retest, dose inferred, filed as 5.0).

Consider `CC(=O)C1CCC2C3CCC4=CC(=[N+]5CCCCC5)CCC4(C)C3CCC12C` (configuration not stated), for which the growth inhibition in test [1] (setting [7]) was 98% (active); in test [1] (setting [8]) it was 74% (active); in test [1] (at 50.0 µM), 95.4% (active); in test [2] (setting [7]), 100% (active); in test [2] (setting [8]), 95% (active); in test [2] (at 50.0 µM) it was 96.4% (active). Further, the growth inhibition is 97% (active) in test [3] (setting [7]); 95% (active) in test [3] (setting [8]); 97.5% (active) in test [3] (at 50.0 µM); 99% (active) in test [4] (setting [7]); 87% (active) in test [4] (setting [8]); 91.7% (active) in test [4] (at 50.0 µM). Moreover, the growth inhibition in test [5] (setting [7]) is 99% (active); in test [5] (setting [8]), 93% (active); in test [5] (at 50.0 µM) it was 93.5% (active); in test [6] (setting [7]) it was 99% (active); in test [6] (setting [8]), 92% (active); in test [6] (at 50.0 µM), 95.8% (active).
As to `CC(=O)OC1C2(CC3N4C(=O)C5(CO)SSC4(CC31O)C(=O)N5C)OC(C)C(C)(C)C2=O` (configuration not stated), the growth inhibition in test [1] (setting [7]) was 67%; in test [1] (setting [8]), 99% (active); in test [1] (at 50.0 µM) it was 90.2% (active); in test [2] (setting [7]), 80% (active); in test [2] (setting [8]), 100% (active); in test [2] (at 50.0 µM), 93.2% (active). For the same compound, the growth inhibition is 68% in test [3] (setting [7]); 97% (active) in test [3] (setting [8]); 92.8% (active) in test [3] (at 50.0 µM); 64% in test [4] (setting [7]); 99% (active) in test [4] (setting [8]); 88.6% (active) in test [4] (at 50.0 µM). For the same compound, the growth inhibition was 71% (active) in test [5] (setting [7]); 99% (active) in test [5] (setting [8]); 91.5% (active) in test [5] (at 50.0 µM); 83% (active) in test [6] (setting [7]); 99% (active) in test [6] (setting [8]); 91.2% (active) in test [6] (at 50.0 µM).
As for `Nc1cc(Cl)ccc1C(=O)c1ccccc1Cl`, the growth inhibition is -1% in test [1] (setting [7]); 98% (active) in test [1] (setting [8]); 98.8% (active) in test [1] (at 50.0 µM); -4% in test [2] (setting [7]); 99% (active) in test [2] (setting [8]); 99% (active) in test [2] (at 50.0 µM). Moreover, the growth inhibition was 2% in test [3] (setting [7]); 98% (active) in test [3] (setting [8]); 98.8% (active) in test [3] (at 50.0 µM); -6% in test [4] (setting [7]); 98% (active) in test [4] (setting [8]); 96.8% (active) in test [4] (at 50.0 µM). For the same compound, the growth inhibition in test [5] (setting [7]) was -9%; in test [5] (setting [8]) it was 98% (active); in test [5] (at 50.0 µM), 98% (active); in test [6] (setting [7]) it was -4%; in test [6] (setting [8]) it was 99% (active); in test [6] (at 50.0 µM) it was 98.2% (active).
For the compound `N#CC(Nc1c(N)nc(-c2ccccc2)nc1N)c1ccc(N(CCCl)CCCl)cc1` (configuration not stated), the growth inhibition in test [1] (setting [7]) was 4%; in test [1] (setting [8]), 45%; in test [1] (at 50.0 µM), 57.5%; in test [2] (setting [7]) it was -18%; in test [2] (setting [8]) it was 26%; in test [2] (at 50.0 µM), 66%. Besides, the growth inhibition in test [3] (setting [7]) was 2%; in test [3] (setting [8]), 43%; in test [3] (at 50.0 µM), 59.8%; in test [4] (setting [7]) it was -10%; in test [4] (setting [8]), 9%; in test [4] (at 50.0 µM), 53.1%. For the same compound, the growth inhibition was -4% in test [5] (setting [7]); -4% in test [5] (setting [8]); 0.75% in test [5] (at 50.0 µM); 27% in test [6] (setting [7]); 90% (active) in test [6] (setting [8]); 55.6% in test [6] (at 50.0 µM).
With `O=c1oc2ccccc2c(O)c1C1c2c(c3ccccc3oc2=O)Oc2c1c(=O)oc1ccccc21`, the growth inhibition was 9% in test [1] (setting [7]); 96% (active) in test [1] (setting [8]); 85% (active) in test [1] (at 50.0 µM); 2% in test [2] (setting [7]); 97% (active) in test [2] (setting [8]); 91.2% (active) in test [2] (at 50.0 µM). In addition, the growth inhibition in test [3] (setting [7]) was 2%; in test [3] (setting [8]), 97% (active); in test [3] (at 50.0 µM), 88.5% (active); in test [4] (setting [7]) it was 12%; in test [4] (setting [8]), 97% (active); in test [4] (at 50.0 µM), 87.3% (active). Further, the growth inhibition in test [5] (setting [7]) was 9%; in test [5] (setting [8]), 97% (active); in test [5] (at 50.0 µM), 84.9% (active); in test [6] (setting [7]), 10%; in test [6] (setting [8]), 97% (active); in test [6] (at 50.0 µM), 92% (active).
With `NCC(O)c1cccc(O)c1` (configuration not stated), the growth inhibition is -18% in test [1] (setting [7]); 77% (active) in test [1] (setting [8]); 70.3% (active) in test [1] (at 50.0 µM); -12% in test [2] (setting [7]); 50% in test [2] (setting [8]); 40.2% in test [2] (at 50.0 µM). For the same compound, the growth inhibition in test [3] (setting [7]) was -8%; in test [3] (setting [8]), 51%; in test [3] (at 50.0 µM) it was 66.3%; in test [4] (setting [7]), 24%; in test [4] (setting [8]) it was 65%; in test [4] (at 50.0 µM), 60%. Also, the growth inhibition in test [5] (setting [7]) was 12%; in test [5] (setting [8]), 77% (active); in test [5] (at 50.0 µM) it was 75.2% (active); in test [6] (setting [7]) it was 11%; in test [6] (setting [8]), 92% (active); in test [6] (at 50.0 µM), 65.3%.
For `[C](#Cc1ccccc1)[Hg][C]#Cc1ccccc1`, the growth inhibition in test [1] (setting [7]) is 65%; in test [1] (setting [8]) it was 99% (active); in test [1] (at 50.0 µM), 98.8% (active); in test [2] (setting [7]), 94% (active); in test [2] (setting [8]), 99% (active); in test [2] (at 50.0 µM) it was 98.8% (active). The growth inhibition in test [3] (setting [7]) was 94% (active); in test [3] (setting [8]) it was 100% (active); in test [3] (at 50.0 µM), 99% (active); in test [4] (setting [7]) it was 26%; in test [4] (setting [8]), 99% (active); in test [4] (at 50.0 µM), 84.9% (active). Further, the growth inhibition was 21% in test [5] (setting [7]); 99% (active) in test [5] (setting [8]); 98.3% (active) in test [5] (at 50.0 µM); 24% in test [6] (setting [7]); 99% (active) in test [6] (setting [8]); 98.8% (active) in test [6] (at 50.0 µM).
Consider `CC(C)C1=CC23CCC4C(C)(C(=O)O)CCCC4(C)C2CC1OO3` (configuration not stated), for which the growth inhibition is 37% in test [1] (setting [7]); 91% (active) in test [1] (setting [8]); 98.2% (active) and 98.8% (active) in test [1] (at 50.0 µM); 10% in test [2] (setting [7]); 94% (active) in test [2] (setting [8]); 93.1% (active) and 98.8% (active) in test [2] (at 50.0 µM). In addition, the growth inhibition in test [3] (setting [7]) was 17%; in test [3] (setting [8]), 84% (active); in test [3] (at 50.0 µM) it was 98.2% (active) and 98.9% (active); in test [4] (setting [7]) it was 1%; in test [4] (setting [8]) it was 78% (active); in test [4] (at 50.0 µM) it was 97% (active) and 90.4% (active). The growth inhibition in test [5] (setting [7]) was -3%; in test [5] (setting [8]), 80% (active); in test [5] (at 50.0 µM), 98% (active) and 99.5% (active); in test [6] (setting [7]), 27%; in test [6] (setting [8]), 89% (active); in test [6] (at 50.0 µM), 98.5% (active) and 95.2% (active).
Turning to `COc1ccc(/C=C/[N+](=O)[O-])c(OC)c1OC`, the growth inhibition in test [1] (setting [7]) is 43%; in test [1] (setting [8]) it was 50%; in test [1] (at 50.0 µM), 84.5% (active); in test [2] (setting [7]), 52%; in test [2] (setting [8]), 55%; in test [2] (at 50.0 µM), 92.5% (active). The growth inhibition in test [3] (setting [7]) is 48%; in test [3] (setting [8]) it was 100% (active); in test [3] (at 50.0 µM), 93.2% (active); in test [4] (setting [7]) it was 50%; in test [4] (setting [8]), 99% (active); in test [4] (at 50.0 µM) it was 54%. The growth inhibition is 69% in test [5] (setting [7]); 99% (active) in test [5] (setting [8]); 91.8% (active) in test [5] (at 50.0 µM); 39% in test [6] (setting [7]); 48% in test [6] (setting [8]); 87.8% (active) in test [6] (at 50.0 µM).
